# Experimental data reported in PubChem BioAssay (NCATS).
# Values joined by “and” are separate entries in the source; they are usually repeats but may differ in a detail not shown here. Equal entries are not always repeated. Records with an inconclusive call do not appear. A call without a number means that no potency is given here. Active and inactive are the calls of the source. Unless noted, calls come from the whole dose curve; as a rule, active = well fitted curve in the direction sought with a large enough effect; inconclusive = small, poorly fitted or top-dose-only effect, or another doubt; inactive = no such curve, though single readings can be large; an effect the other way counts as inactive or inconclusive.
# Key:
# [1] = biological target: alpha-glucosidase (Oryza sativa, rice) (UniProt Q653V4); assay: Counterscreen for Glucocerebrosidase Inhibitors: qHTS Assay for Rice alpha-Glucosidase at pH 5.0 (AID 997); conditions: rice alpha-glucosidase enzyme activity; series mostly up to 76.9 µM
# Method in brief: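 Rice alpha-glucosidase (4 nM final) with 400 uM 4-methylumbelliferyl-alpha-D-glucopyranoside in citrate buffer pH 5.0, 20 min at room temperature, stopped at pH 10; fluorescence 365/440 nm, compounds 0.7 nM–77 uM, AC50 from Hill fits.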
# [2] = qHTS Assay for Lipid Storage Modulators (AID 1519; calls by dose curve); conditions: Drosophila S3 cells, BODIPY lipid droplet/cell ratio, laser cytometry, cells loaded with oleic acid
# Method in brief: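 Cells seeded at 5,000 per well were treated with compounds over a concentration series and loaded with oleic acid (400 uM, as added). Lipid droplet fluorescence (488 nm excitation, 500-530 nm channel) was read by laser-scanning cytometry and normalized to 20 uM Triacsin C.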
# [3] = Counterscreen for APE1 Inhibitors: Fluorescent Dye Displacement Validation Assay (AID 1707); conditions: fluorescent dye displacement from DNA; series mostly up to 57.1 µM
# Method in brief: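 Compounds are scored by their ability to displace Thiazole Orange (250 nM) from a 50 nM TAMRA-tagged duplex bearing a tetrahydrofuran abasic site. Buffer is 50 mM Tris-HCl pH7.5, 50mM NaCl, 2 mM MgCl2, 0.01% Tween-20.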
# [4] = biological target: Endonuclease 4 (Escherichia coli (strain K12)) (UniProt P0A6C1); assay: Counterscreen for APE1 Inhibitors: qHTS Validation Assay for Inhibitors of Endonuclease IV (AID 1708); conditions: E. coli endonuclease IV, DNA cleavage fluorescence; series mostly up to 57.1 µM
# Method in brief: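 2 nM enzyme was preincubated with compounds for 15 min at room temperature in 50 mM Tris-HCl pH 7.5, 50 mM NaCl, 2 mM MgCl2, 1 mM DTT, 0.01% Tween-20. 50 nM THF-abasic TAMRA/BHQ-2 duplex substrate started the reaction.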
# [5] = qHTS for differential inhibitors of proliferation of Plasmodium falciparum line 7G8 (AID 1815); conditions: Plasmodium falciparum 7G8 proliferation inhibition; series mostly up to 28.7 µM;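 note: parasite growth measured after three days of incubation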; note: potency is the fitted concentration of half-maximal effect
# [6] = qHTS for differential inhibitors of proliferation of Plasmodium falciparum line 3D7 (AID 1876); note: potency is the fitted concentration of half-maximal effect; conditions: P. falciparum 3D7 proliferation inhibition; series mostly up to 28.7 µM
# [7] = qHTS for differential inhibitors of proliferation of Plasmodium falciparum line D10 (AID 1877); conditions: series mostly up to 28.7 µM;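 note: parasites grown with compound for 72 h before DNA staining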; note: potency is the fitted concentration of half-maximal effect
# [8] = qHTS for differential inhibitors of proliferation of Plasmodium falciparum line W2 (AID 1883); conditions: Potency: Plasmodium falciparum W2 proliferation inhibition; series mostly up to 28.7 µM;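 note: parasites grown with compound for 72 h before lysis and staining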; note: potency is the fitted concentration of half-maximal effect
# [9] = Cell Viability - LYMP2-020 (AID 986); conditions: series mostly up to 92.2 µM;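 note: cells exposed to compound for 24 h at 37 °C; nearly all actives have a fitted effect of over 55% in size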
# Method in brief: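 Acute cytotoxicity in a human lymphoblastoid line is scored as a concentration-dependent fall in cellular ATP after 24 hr at 37 C in complete medium. The positive control is tetraoctylammonium bromide, and potency is given as Hill-fit AC50.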
# [10] = Cell Viability - LYMP2-024 (AID 988); conditions: LYMP2-024 lymphoblastoid cell viability; series mostly up to 92.2 µM;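 note: cells exposed to compound for 24 hr at 37 °C; nearly all actives have a fitted effect of over 60% in size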
# Method in brief: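 Acute toxicity is measured as concentration-dependent loss of intracellular ATP in a human lymphoblastoid line treated 24 hours at 37 C. Luciferase luminescence quantifies ATP; AC50 values come from standard Hill-equation modelling.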
# [11] = Cell Viability - LYMP1-002 - Assay at 24 hr (AID 993); conditions: LYMP1-002 lymphoblastoid cells viability; series mostly up to 92.2 µM
# Method in brief: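 qHTS, LYMP1-002 lymphoblastoid, 24 h cpd, 37 C, CellTiter-Glo ATP luminescence; AC50 via Hill eq.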
# [12] = biological target: DNA repair nuclease/redox regulator APEX1 (Homo sapiens) (UniProt P27695); assay: qHTS Validation Assay for Inhibitors of the Human Apurinic/apyrimidinic Endonuclease 1 (APE1) (AID 1705; note: potency is the fitted concentration of half-maximal effect;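 for activity change, negative = inhibition: TAMRA fluorescence gain over two minutes as APE1 cuts a quenched THF abasic duplex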); conditions: purified APE1 endonuclease activity, fluorescence, titration; series mostly up to 57.1 µM
# Chain of DNA repair nuclease/redox regulator APEX1 (Homo sapiens) (P27695 whole entry, looked up): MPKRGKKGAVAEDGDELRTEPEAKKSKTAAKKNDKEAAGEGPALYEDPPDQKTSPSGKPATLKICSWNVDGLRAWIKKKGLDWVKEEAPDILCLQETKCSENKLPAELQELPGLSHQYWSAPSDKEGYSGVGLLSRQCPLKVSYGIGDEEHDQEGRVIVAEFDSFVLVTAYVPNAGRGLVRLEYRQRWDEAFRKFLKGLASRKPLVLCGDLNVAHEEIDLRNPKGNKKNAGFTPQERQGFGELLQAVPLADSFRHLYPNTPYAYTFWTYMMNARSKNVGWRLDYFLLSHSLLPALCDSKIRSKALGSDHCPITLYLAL
# Method in brief: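 Fluorogenic double-stranded THF abasic-site substrate (5'-TAMRA/3'-BHQ-2), 50 nM final. Enzyme preincubated with compound 15 min at room temperature, then substrate added. Kinetic fluorescence (ex 525/em 598 nm) read three times at 60 s intervals; activity taken as third-minus-first read difference.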
# [13] = qHTS for differential inhibitors of proliferation of Plasmodium falciparum line GB4 (AID 1816); conditions: Potency: Plasmodium falciparum GB4 proliferation inhibition; series mostly up to 28.7 µM;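 note: parasite growth measured after 72 h incubation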; note: potency is the fitted concentration of half-maximal effect
# [14] = qHTS for differential inhibitors of proliferation of Plasmodium falciparum line Dd2 (AID 1882); conditions: Potency: Plasmodium falciparum Dd2 proliferation inhibition; series mostly up to 28.7 µM; note: nearly all actives have a fitted effect of over 65% in size; note: potency is the fitted concentration of half-maximal effect;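 for activity change, negative = inhibition: compound exposure of 72 h on infected erythrocytes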
# Method in brief: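 SYBR Green I DNA fluorescence read-out, ex 485/em 535 nm. Signals were normalized to 0.29 uM artemisinin and DMSO wells, then corrected using vehicle-only plates flanking each stack. Parasite growth ran 72 h in erythrocytes before lysis.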
# [15] = biological target: Alpha-galactosidase A (Homo sapiens) (UniProt P06280); assay: Counterscreen for Glucocerebrosidase Inhibitors: qHTS Assay for Human alpha-Galactosidase at pH 4.5 (AID 992); conditions: purified enzyme, fluorogenic substrate; series mostly up to 76.9 µM
# Chain of Alpha-galactosidase A (Homo sapiens) (P06280 whole entry, looked up): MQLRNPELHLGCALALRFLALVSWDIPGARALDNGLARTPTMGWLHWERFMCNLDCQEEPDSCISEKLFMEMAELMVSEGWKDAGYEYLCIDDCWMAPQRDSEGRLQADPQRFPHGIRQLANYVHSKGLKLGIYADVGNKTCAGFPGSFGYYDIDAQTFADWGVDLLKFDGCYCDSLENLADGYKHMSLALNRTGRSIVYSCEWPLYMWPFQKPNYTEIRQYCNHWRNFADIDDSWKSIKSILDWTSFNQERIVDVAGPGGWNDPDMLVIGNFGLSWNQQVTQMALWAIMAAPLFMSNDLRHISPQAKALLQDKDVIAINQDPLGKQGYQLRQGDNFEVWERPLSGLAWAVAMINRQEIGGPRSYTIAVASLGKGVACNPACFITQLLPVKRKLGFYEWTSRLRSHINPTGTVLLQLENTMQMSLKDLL
# Method in brief: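 Quantitative HTS: compounds tested from 0.7 nM up to 77 uM against 2 nM enzyme with 80 uM 4-MU alpha-D-galactopyranoside. The 20 min room-temperature reaction is stopped with 1M NaOH/1M glycine, pH 10.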
# [16] = Cell Viability - LYMP2-018 (AID 985); conditions: LYMP2-018 lymphoblastoid cells, viability (qHTS); series mostly up to 92.2 µM;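 note: compound exposure lasted 24 hr at 37 °C; nearly all actives have a fitted effect of over 50% in size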
# Method in brief: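 Acute cytotoxicity is scored as a concentration-dependent drop in intracellular ATP after 24 hr exposure of the lymphoblastoid line in complete culture medium, measured by luciferase luminescence. Potency is expressed as AC50 from Hill modelling.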
# [17] = Cell Viability - LYMP2-022 (AID 987); conditions: LYMP2-022 lymphoblastoid cell viability; series mostly up to 92.2 µM;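 note: cells exposed to compound for 24 hr; nearly all actives have a fitted effect of over 55% in size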
# Method in brief: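 Acute toxicity in a human lymphoblastoid line is scored as decreased intracellular ATP after 24 hr compound treatment at 37 C. ATP is measured by CellTiter-Glo luminescence; curves are fitted with the Hill equation to give AC50.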
# [18] = Cell Viability - LYMP2-026 (AID 989); conditions: LYMP2-026 lymphoblastoid cell viability, qHTS; series mostly up to 92.2 µM;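 note: cells exposed to compound for 24 h at 37 °C; nearly all actives have a fitted effect of over 50% in size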
# Method in brief: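 Concentration-dependent loss of intracellular ATP in human lymphoblastoid cells after 24 hr at 37 C, quantified by luciferase luminescence. AC50 derived from standard Hill equation.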
# [19] = Cell Viability - LYMP1-002 - Assay at 40 hr (AID 994); conditions: LYMP1-002 lymphoblastoid cell viability; series mostly up to 92.2 µM; note: nearly all actives have a fitted effect of over 60% in size
# Method in brief: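 Viability in the human lymphoblastoid line was measured as intracellular ATP via CellTiter-Glo after 40 hr compound exposure. Tetraoctylammonium bromide served as positive control.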
# [20] = measured here: cell count channel max response
# [21] = measured here: lipid channel max response
smiles,measurement,setting,value
O=S(=O)(c1cccc2c(I)cccc12)N1CCCNCC1,outcome,[1],inactive
same,"activity change, negative = inhibition",[2]; at 57.5 µM (top of the series),1.19% (inactive)
same,max response,[2]; [20],-8.25%
same,max response,[2]; [21],-5.07%
same,Potency,[3],inactive
same,Potency,[4],inactive
same,Potency,[5],inactive
same,Potency,[6],inactive
same,Potency,[7],inactive
same,Potency,[8],7.08 µM (active)
O=C1CN(/N=C/c2ccc([N+](=O)[O-])o2)C(=O)N1,Potency,[9],inactive
same,Potency,[10],inactive
same,Potency,[11],inactive
same,"activity change, negative = inhibition",[2]; at 57.5 µM (top of the series),8.89% (inactive)
same,max response,[2]; [20],3.43%
same,max response,[2]; [21],14.3%
O=C1NC(O)=NC1(c1ccccc1)c1ccccc1,outcome,[1],inactive
same,"activity change, negative = inhibition",[2]; at 57.5 µM (top of the series),1.6% (inactive)
same,max response,[2]; [20],-13.9%
same,max response,[2]; [21],-13.3%
same,Potency,[12],inactive
same,Potency,[3],inactive
same,Potency,[4],inactive
same,Potency,[5],inactive
same,Potency,[13],inactive
same,Potency,[6],inactive
same,Potency,[7],inactive
same,Potency,[14],inactive
same,Potency,[8],inactive
CC(COc1ccc(/C=C/c2ccccc2)cc1)[N+](C)(C)C (configuration not stated),Potency,[12],inactive
same,Potency,[3],inactive
same,Potency,[4],inactive
same,Potency,[5],7.08 µM (active)
same,Potency,[13],2.24 µM (active)
same,Potency,[6],1.26 µM (active)
same,Potency,[7],2.24 µM (active)
same,Potency,[14],5.01 µM (active)
same,Potency,[8],2.82 µM (active)
Nc1ccn([C@@H]2O[C@H](CO)[C@@H](O)[C@@H]2O)c(=O)n1,Potency,[12],inactive
same,Potency,[3],inactive
same,Potency,[5],inactive
same,Potency,[13],inactive
same,Potency,[6],inactive
same,Potency,[7],inactive
same,Potency,[14],inactive
same,Potency,[8],inactive
CC(C)NC[C@H](O)COc1cccc2[nH]ccc12,outcome,[1],inactive
same,"activity change, negative = inhibition",[2]; at 57.5 µM (top of the series),1.59% (inactive)
same,max response,[2]; [20],-1.16%
same,max response,[2]; [21],-1.16%
same,Potency,[12],inactive
same,Potency,[3],inactive
O=C1C(SCCO)=C(SCCO)C(=O)c2ccccc21,outcome,[15],inactive
same,outcome,[1],inactive
same,Potency,[12],inactive
same,Potency,[3],inactive
same,Potency,[4],inactive
same,Potency,[5],3.16 µM (active)
same,Potency,[13],2 µM (active)
same,Potency,[6],2.24 µM (active)
same,Potency,[7],11.2 µM (active)
same,Potency,[14],6.31 µM (active)
same,Potency,[8],10 µM (active)
CCCCCCCCCCCCCCCCCC(=O)NCC(COP(=O)([O-])OCC[N+](C)(C)C)OCC (configuration not stated),"activity change, negative = inhibition",[2]; at 57.5 µM (top of the series),-1.69% (inactive)
same,max response,[2]; [20],15.1%
same,max response,[2]; [21],12.1%
same,Potency,[12],inactive
same,Potency,[3],inactive
same,Potency,[4],inactive
same,Potency,[5],inactive
same,Potency,[13],inactive
same,Potency,[6],inactive
same,Potency,[7],14.1 µM (active)
same,Potency,[14],inactive
S=c1[nH]c2ccccc2s1,Potency,[16],inactive
same,Potency,[9],inactive
same,Potency,[17],inactive
same,Potency,[10],inactive
same,Potency,[18],inactive
same,Potency,[11],inactive
same,Potency,[19],inactive
same,"activity change, negative = inhibition",[2]; at 57.5 µM (top of the series),12% (inactive)
same,max response,[2]; [20],14.4%
same,max response,[2]; [21],29.5%
COc1cc(OC)c(/C=C2/C(=O)Nc3ccccc32)c(OC)c1,outcome,[1],inactive
same,"activity change, negative = inhibition",[2]; at 57.5 µM (top of the series),-1.27% (inactive)
same,max response,[2]; [20],30.4%
same,max response,[2]; [21],28.6%
same,Potency,[3],inactive
same,Potency,[7],inactive
same,Potency,[14],inactive
N[C@H](CCCP(=O)(O)O)C(=O)O,outcome,[15],inactive
same,outcome,[1],inactive
same,"activity change, negative = inhibition",[2]; at 57.5 µM (top of the series),2.93% (inactive) and -1.99% (inactive)
same,max response,[2]; [20],-9.86% and -13.3%
same,max response,[2]; [21],-5.72% and -16.1%
CO/N=C(\C(=O)N[C@@H]1C(=O)N2C(C(=O)O)=C(COC(C)=O)CS[C@H]12)c1csc(N)n1 (stereo in doubt),Potency,[12],2.24 µM (active)
same,Potency,[3],inactive
same,Potency,[5],inactive
same,Potency,[13],inactive
same,Potency,[6],inactive
same,Potency,[7],inactive
same,Potency,[14],inactive
O=c1[nH]c2cc(Cl)c(Cl)cc2[nH]c1=O,outcome,[1],inactive
same,"activity change, negative = inhibition",[2]; at 57.5 µM (top of the series),-0.911% (inactive)
same,max response,[2]; [20],-49.2%
same,max response,[2]; [21],-51.3%
same,Potency,[3],inactive
same,Potency,[4],inactive
same,Potency,[6],2.51 µM (active)
same,Potency,[14],inactive
same,Potency,[8],3.55 µM (active)
O=C(c1cc(O)c(O)c([N+](=O)[O-])c1)c1ccccc1F,outcome,[15],inactive
same,outcome,[1],inactive
same,"activity change, negative = inhibition",[2]; at 57.5 µM (top of the series),-2.67% (inactive)
same,max response,[2]; [20],-12%
same,max response,[2]; [21],-15.8%
same,Potency,[3],inactive
same,Potency,[4],inactive
same,Potency,[6],inactive
same,Potency,[7],inactive
same,Potency,[14],inactive
CCCSc1ccc2nc(NC(=O)OC)[nH]c2c1,"activity change, negative = inhibition",[2]; at 25.7 µM (top of the series),-1.88% (inactive)
same,"activity change, negative = inhibition",[2]; at 57.5 µM (top of the series),9.19% (inactive)
same,max response,[2]; [20],-8.08% and -12.8%
same,max response,[2]; [21],-10.3% and -11.2%
NCCCS(=O)(=O)O,outcome,[1],inactive
same,"activity change, negative = inhibition",[2]; at 57.5 µM (top of the series),4.47% (inactive)
same,max response,[2]; [20],17.3%
same,max response,[2]; [21],22.8%
same,Potency,[12],inactive
same,Potency,[3],inactive
same,Potency,[4],inactive
same,Potency,[8],11.2 µM (active)
CC(C)(C)c1ccc(S(=O)(=O)/C=C/C#N)cc1,Potency,[12],inactive
same,Potency,[3],inactive
same,Potency,[4],inactive
same,Potency,[5],10 µM (active)
same,Potency,[13],14.1 µM (active)
same,Potency,[6],10 µM (active)
same,Potency,[7],12.6 µM (active)
same,Potency,[14],11.2 µM (active)
same,Potency,[8],7.08 µM (active)
C[C@@H](CN1CCC(Cc2ccccc2)CC1)[C@@H](O)c1ccc(O)cc1,"activity change, negative = inhibition",[2]; at 57.5 µM (top of the series),0.466% (inactive)
same,max response,[2]; [20],15.4%
same,max response,[2]; [21],14.5%
same,Potency,[12],inactive
same,Potency,[3],inactive
same,Potency,[4],inactive
same,Potency,[5],10 µM (active)
same,Potency,[13],14.1 µM (active)
same,Potency,[8],4.47 µM (active)
